Results filed as inconclusive are left out. The source made the active and inactive calls. Unless noted, calls come from the whole dose curve; as a rule, active = well fitted curve in the direction sought with a large enough effect in the repeat runs; inconclusive = weak or mixed curves; inactive = no such curve, though single readings can be large; an effect the other way counts as inactive or inconclusive.
Tests used:
[1] = qHTS assay to identify small molecule antagonists of the estrogen related receptor (ERR) signaling pathway from Tox21 library - cell viability counter screen (AID 1224834); note: nearly all actives have a fitted effect of over 30% in size; note: potency is the fitted concentration of half-maximal effect
Outline: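 ERR reporter cells were plated 6 h before compound addition, then exposed to test compounds in DMSO for 17.5 h at 37 C. Viability was read as CellTiter-Fluor fluorescence after a 30-minute incubation at 37 C.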

[2] = qHTS assay to identify small molecule agonists of the constitutive androstane receptor (CAR) signaling pathway - cell viability counter screen (AID 1224836); note: nearly all actives have a fitted effect of over 45% in size
Outline: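 Cells were seeded and incubated 4 hrs. Compounds were added across 15 concentrations together with PK11195 at 0.75 uM final. Plates were incubated 23 hrs at 37 C. CellTiter-Fluor was added and fluorescence measured.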

[3] = qHTS assay to identify small molecule antagonists of the constitutive androstane receptor (CAR) signaling pathway - cell viability counter screen (AID 1224837); note: nearly all actives have a fitted effect of over 45% in size
Outline: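 HepG2 cells stably expressing hCAR and a CYP2B6-2.2kb reporter were plated and pre-incubated 4 hr at 37 C/5% CO2, then given compounds at 15 concentrations plus 50 nM CITCO (final). After 23 hr, viability was read by CellTiter-Fluor fluorescence.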

[4] = biological target: Nuclear receptor subfamily 1 group I member 3 (Homo sapiens) (UniProt Q14994); experiment: qHTS assay to identify small molecule antagonists of the constitutive androstane receptor (CAR) signaling pathway (AID 1224838); note: nearly all actives have a fitted effect of over 40% in size
Outline: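 HepG2 cells stably co-transfected with hCAR and a CYP2B6-2.2kb luciferase reporter were seeded 4 h before compound addition at 15 concentrations. Cells were stimulated with 50 nM CITCO (final) for 24 h at 37 C; luciferase luminescence was then read.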

[5] = qHTS assay to identify small molecule antagonists of the estrogen related receptor signaling pathway with the pleiotropic PPARgamma coactivator (PGC) from Tox21 10K library - cell viability counter screen (AID 1224840; active = well fitted cell-killing curve with a large enough effect in the repeat runs, not every such curve was filed as active; note: nearly all actives have a fitted effect of over 40% in size)
Outline: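 PGC/ERR cells were seeded at 2,000 cells/well and left 6 hours at 37 C/5% CO2 before pin-tool addition of compounds in DMSO. After 17.5 hours at 37 C, CellTiter-Fluor was added and fluorescence read 30 minutes later.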

[6] = biological target: Thyrotropin receptor (Homo sapiens) (UniProt P16473); experiment: qHTS assay to identify small molecule agonists of the thyroid stimulating hormone receptor (TSHR) signaling pathway (AID 1224843; calls by dose curve; note: nearly all actives have a fitted effect of over 45% in size)
Outline: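 Screening of the Tox21 10K collection used HEK293 cells engineered with TSHR at 800 cells per well. After a 30-min room-temperature compound exposure, HTRF cAMP reagents were added and fluorescence recorded 1 h later.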

[7] = qHTS assay to identify small molecule agonists of the hypoxia (HIF-1) signaling pathway - cell viability counter screen (AID 1224844; calls by dose curve; note: nearly all actives have a fitted effect of over 50% in size)
Outline: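 HRE-bla ME-180 cells in medium with 0.5% dialyzed FBS were preincubated 5 hrs at 37C, exposed to compounds for 17 hrs, then viability was read as CellTiter-Glo luminescence after 30 min at room temperature, in the reporter wells.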

[8] = qHTS assay to identify small molecule agonists of H2AX (AID 1224845; active = well fitted activation curve with a large enough effect in the signal ratio in the repeat runs, not every such curve was filed as active; the % refers to the signal ratio)
Outline: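 Phospho-H2AX Ser139 measured by HTRF (ex 320 nm; em 665 and 620 nm) after 24 hr antibody incubation. Compounds, 15 concentrations, 0.76% DMSO, were applied to CHO-K1 cells for 3hr at 37C before lysis.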

[9] = qHTS assay to identify small molecule agonists of the hypoxia (HIF-1) signaling pathway (AID 1224846; active = well fitted activation curve with a large enough effect in the signal ratio in the repeat runs, not every such curve was filed as active; the % refers to the signal ratio)
Outline: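 HRE-bla ME-180 cells (beta-lactamase reporter under hypoxia response element) were plated at 2,000 cells/well in medium with 0.5% dialyzed FBS, rested 5 hrs, then given compounds in DMSO for 17 hrs at 37C, 5% CO2. Reporter induction was read with CCF4-AM FRET substrate.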

[10] = A CellTox Green Cytotoxicity Assay to monitor cytotoxicity in HEK293 cells - 0 hour (AID 1224869); note: nearly all actives have a fitted effect of over 50% in size
Outline: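 HEK293 cells premixed with CellTox Green dye were seeded at 600 cells/well and left 5 h at 37 C/5% CO2 before pin transfer of 23 nL compound in DMSO. Fluorescence from dye bound to dead-cell DNA was read during 40 h treatment.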

[11] = qHTS RealTime-Glo MT Cell Viability Assay in HepG2 cells - 40 hour (AID 1224870); note: nearly all actives have a fitted effect of over 50% in size
Outline: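 Real-time viability: cells seeded at 600 per well together with NanoLuc and cell-permeant prosubstrate, compounds added after 5 h incubation. Luminescence tracked at 0, 8, 16, 24, 32 and 40 h of exposure.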

[12] = qHTS assay to identify small molecule agonists of H2AX - cell viability counter screen (AID 1224847; calls by dose curve; note: top concentration of the series differs between compounds; nearly all actives have a fitted effect of over 30% in size)
Outline: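 Cytotoxicity counter screen in wild-type CHO-K1 cells: a 3 hr compound treatment at 37C across 15 concentrations, followed by CellTiter-Glo luminescence to gauge viable cells.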

[13] = qHTS RealTime-Glo MT Cell Viability Assay in HEK293 cells - 32 hour (AID 1224868); note: nearly all actives have a fitted effect of over 50% in size; note: potency is the fitted concentration of half-maximal effect; for activity change, negative = cytotoxic: top concentration of the series differs between compounds
Outline: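 Tox21 10K qHTS, HEK293, 600 cells/well, RealTime-Glo reagent co-dispensed with cells; 5 h preincubation, compound by pintool, 37 C, luminescence at 0–40 h.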

[14] = biological target: Luciferin 4-monooxygenase (Photinus pyralis) (UniProt P08659); experiment: qHTS assay to identify small molecule inhibitors of firefly luciferase (AID 1224835); note: nearly all actives have a fitted effect of over 25% in size; note: potency is the fitted concentration of half-maximal effect
Outline: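 Inhibition of purified Photinus luciferase is measured by luminescence. Substrate levels (D-luciferin, ATP) sit at their KM values. Each compound is tested in a concentration series.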

[15] = biological target: Nuclear receptor subfamily 1 group I member 3 (Homo sapiens) (UniProt Q14994); experiment: qHTS assay to identify small molecule agonists of the constitutive androstane receptor (CAR) signaling pathway (AID 1224839); note: nearly all actives have a fitted effect of over 15% in size; note: potency is the fitted concentration of half-maximal effect;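 for activation: HepG2 cells stably carrying human CAR and a CYP2B6 luciferase reporter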
Outline: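 Cells were plated and incubated 4 hrs, then dosed with compounds at 15 concentrations. PK11195 was added to 0.75 uM final. After 24 hrs at 37 C, luciferase luminescence was measured.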

[16] = qHTS RealTime-Glo MT Cell Viability Assay in HepG2 cells - 24 hour (AID 1224867); note: nearly all actives have a fitted effect of over 50% in size
Outline: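 Cells + NanoLuc/prosubstrate dispensed (600 cells/well) → 5 h at 37 C/5% CO2 → compounds in DMSO transferred → 40 h incubation at 37 C, luminescence read at 0, 8, 16, 24, 32, 40 h.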

[17] = qHTS assay to identify small molecule antagonists of the estrogen related receptor signaling pathway with the pleiotropic PPARgamma coactivator (PGC) from Tox21 10K library (AID 1224841; call rule not given here; note: potency is the fitted concentration of half-maximal effect)
Outline: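 PGC/ERR reporter cells were seeded at 2,000 cells/well and held 6 hours at 37 C/5% CO2 before pin-tool addition of compounds in DMSO. After 18 hours at 37 C, One-Glo was added and luminescence read after 30 minutes at room temperature.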

[18] = qHTS assay to identify small molecule agonists of the estrogen related receptor signaling pathway with the pleiotropic PPARgamma coactivator (PGC) from Tox21 10K library (AID 1224842); note: nearly all actives have a fitted effect of over 15% in size
Outline: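 Luminescence from One-Glo (30 min, room temperature) measured after PGC/ERR cells had 18 h at 37 C with pinned compound (23 nL in DMSO). Cells had been seeded at 2,000 per well and pre-incubated 6 h.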

[19] = qHTS assay to identify small molecule antagonists of the estrogen related receptor (ERR) signaling pathway from Tox21 library (AID 1224848); note: nearly all actives have a fitted effect of over 50% in size; note: potency is the fitted concentration of half-maximal effect
Outline: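 Antagonist-mode screen of the Tox21 10K library in an NTP-provided ERR reporter cell line; 18 h compound exposure at 37 C, luminescence measured with ONE-Glo.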

[20] = qHTS assay to identify small molecule agonists of the estrogen related receptor (ERR) signaling pathway from Tox21 library (AID 1224849; calls by dose curve; note: nearly all actives have a fitted effect of over 15% in size); details: ERR reporter cell line, ONE-Glo luciferase, 18 h; at 92.4 µM (top of the series) unless noted
Outline: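 ERR reporter cell line (NTP) seeded, rested 6 h at 37 C/5% CO2, then pinned with Tox21 compounds in DMSO. After 18 h at 37 C, ONE-Glo luciferase luminescence was read following 30 min at room temperature.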
% is set by controls: 0 for no effect and ±100 for the full control effect.

Chain of Nuclear receptor subfamily 1 group I member 3 (Homo sapiens) (Q14994 whole entry, looked up): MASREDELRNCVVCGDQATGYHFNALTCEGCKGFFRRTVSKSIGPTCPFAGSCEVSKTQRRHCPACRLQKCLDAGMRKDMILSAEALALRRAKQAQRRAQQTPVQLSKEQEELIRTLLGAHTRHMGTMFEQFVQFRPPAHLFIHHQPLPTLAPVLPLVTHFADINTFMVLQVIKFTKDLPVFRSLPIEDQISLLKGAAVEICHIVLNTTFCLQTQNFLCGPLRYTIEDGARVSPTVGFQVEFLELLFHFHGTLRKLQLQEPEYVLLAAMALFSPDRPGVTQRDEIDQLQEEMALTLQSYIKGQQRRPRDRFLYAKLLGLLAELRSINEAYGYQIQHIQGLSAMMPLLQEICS
Chain of Thyrotropin receptor (Homo sapiens) (P16473 whole entry, looked up): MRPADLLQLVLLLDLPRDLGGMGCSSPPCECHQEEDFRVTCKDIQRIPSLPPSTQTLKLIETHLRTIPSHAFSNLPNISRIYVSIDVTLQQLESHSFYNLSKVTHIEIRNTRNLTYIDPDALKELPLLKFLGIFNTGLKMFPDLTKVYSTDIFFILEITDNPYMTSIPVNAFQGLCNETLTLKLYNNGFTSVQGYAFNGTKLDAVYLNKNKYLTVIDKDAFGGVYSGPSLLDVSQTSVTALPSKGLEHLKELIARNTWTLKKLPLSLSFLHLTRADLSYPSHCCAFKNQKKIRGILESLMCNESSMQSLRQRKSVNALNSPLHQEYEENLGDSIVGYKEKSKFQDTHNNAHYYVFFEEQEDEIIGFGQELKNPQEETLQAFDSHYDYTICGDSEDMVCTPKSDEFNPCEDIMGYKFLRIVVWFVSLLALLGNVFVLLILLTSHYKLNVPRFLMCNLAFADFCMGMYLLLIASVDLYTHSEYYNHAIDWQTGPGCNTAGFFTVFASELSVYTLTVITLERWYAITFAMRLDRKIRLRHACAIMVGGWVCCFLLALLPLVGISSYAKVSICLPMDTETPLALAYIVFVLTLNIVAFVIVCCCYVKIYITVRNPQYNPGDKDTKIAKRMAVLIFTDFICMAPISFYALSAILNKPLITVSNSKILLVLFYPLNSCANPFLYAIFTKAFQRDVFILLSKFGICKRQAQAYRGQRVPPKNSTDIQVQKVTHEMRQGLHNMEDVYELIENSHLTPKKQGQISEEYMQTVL
Chain of Luciferin 4-monooxygenase (Photinus pyralis) (P08659 whole entry, looked up): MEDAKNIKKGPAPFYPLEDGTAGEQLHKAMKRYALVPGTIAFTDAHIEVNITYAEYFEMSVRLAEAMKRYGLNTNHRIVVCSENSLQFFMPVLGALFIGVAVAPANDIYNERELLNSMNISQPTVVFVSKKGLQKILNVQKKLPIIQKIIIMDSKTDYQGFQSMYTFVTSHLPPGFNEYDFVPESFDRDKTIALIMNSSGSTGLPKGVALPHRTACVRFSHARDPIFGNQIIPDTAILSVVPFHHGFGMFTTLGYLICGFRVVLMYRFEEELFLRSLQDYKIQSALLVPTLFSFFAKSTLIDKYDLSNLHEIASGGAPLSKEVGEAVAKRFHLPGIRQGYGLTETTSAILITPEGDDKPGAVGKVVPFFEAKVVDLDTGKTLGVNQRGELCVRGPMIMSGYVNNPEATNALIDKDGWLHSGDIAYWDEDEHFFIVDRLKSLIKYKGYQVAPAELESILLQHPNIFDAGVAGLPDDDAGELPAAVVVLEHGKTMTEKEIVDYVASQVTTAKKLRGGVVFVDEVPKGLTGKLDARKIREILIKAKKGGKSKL

C=CC(=O)O
inactive: Potency [1] | Potency [2] | Potency [3] | Potency [4] | Potency [5] | Potency [6] | Potency [7] | Potency [8] | outcome [9] | Potency [10] | Potency [11]

Cc1cccc2sc(N)nc12
inactive: Potency [1] | Potency [2] | Potency [3] | Potency [4] | Potency [5] | Potency [8] | outcome [9] | Potency [12] | Potency [13] | Potency [10]

Nc1ccc(N=Nc2ccc(N)cc2)cc1
inactive: Potency [4] | Potency [15] | Potency [6] | outcome [9] | Potency [16] | Potency [13] | Potency [10] | Potency [11]
active: Potency [1] 27.3 µM | Potency [14] 4.48 µM

CC1=CC[C@@H]2C[C@H]1C2(C)C
inactive: viability change, negative = cytotoxic [1] 2.93% [at 19 µM] | viability change, negative = cytotoxic [2] 1.82% [at 19 µM] | activity change, negative = cytotoxicity [3] -2.4% [at 19 µM] | viability change, negative = cytotoxic [5] -1.25% [at 19 µM] | activation [6] 21.3% [at 19 µM] | activation (H2AX phosphorylation) [8] 1.37% [at 31.6 µM] | activation [9] -1.3% [at 15.8 µM] | activity change, negative = cytotoxicity [12] 0.589% [at 31.6 µM] | activity change, negative = cytotoxicity [16] 0.892% [at 15.8 µM] | cytotoxicity [10] 0.458% [at 15.8 µM] | activity change, negative = cytotoxic [11] 1.07% [at 15.8 µM]

[Cl][Nd]([Cl])[Cl]
inactive: Potency [2] | Potency [3] | Potency [4] | Potency [15] | Potency [5] | Potency [17] | Potency [18] | Potency [6] | Potency [7] | Potency [8] | outcome [9] | Potency [12] | Potency [19] | activity change, positive = activation [20] -6.02% | Potency [13] | Potency [10] | Potency [11]
active: Potency [14] 39.9 µM

Nc1ccn([C@H]2CS[C@@H](CO)O2)c(=O)n1
inactive: Potency [14] | Potency [2] | Potency [3] | Potency [4] | Potency [15] | Potency [5] | Potency [6] | Potency [7] | Potency [8] | outcome [9] | Potency [12] | Potency [16] | Potency [10] | Potency [11]

CCN(CC)CCOC(=O)C(c1ccccc1)c1ccccc1
inactive: Potency [14] | Potency [2] | Potency [3] | Potency [4] | Potency [15] | Potency [5] | Potency [6] | Potency [7] | Potency [8] | Potency [12] | Potency [16] | Potency [13] | Potency [11]

CC12CC3CC(C)(C1)CC(N)(C3)C2
inactive: Potency [14] | Potency [2] | Potency [3] | Potency [4] | Potency [15] | Potency [5] | Potency [17] | Potency [18] | Potency [6] | Potency [7] | Potency [8] | Potency [12] | Potency [19] | activity change, positive = activation [20] -0.576% [at 42.5 µM] | Potency [16] | Potency [13] | Potency [10] | Potency [11]

O=C(O)CN1C(=O)c2cccc3cccc(c23)C1=O
inactive: Potency [14] | Potency [2] | Potency [3] | Potency [4] | Potency [15] | Potency [5] | Potency [17] | Potency [18] | Potency [6] | Potency [7] | Potency [8] | outcome [9] | Potency [12] | Potency [19] | activity change, positive = activation [20] 3.18% [at 42.5 µM] | Potency [16] | Potency [10] | Potency [11]

CCN(CC)c1cccc(O)c1
active: Potency [15] 55.6 µM
inactive: Potency [1] | Potency [2] | Potency [3] | Potency [4] | Potency [5] | Potency [17] | Potency [18] | Potency [7] | outcome [9] | Potency [12] | Potency [19] | activity change, positive = activation [20] 2.77% | Potency [13] | Potency [10] | Potency [11]

CCCCCCCC(=O)Oc1c(Br)cc(C#N)cc1Br
active: Potency [17] 43.1 µM | Potency [19] 48.4 µM | Potency [13] 38.8 µM
inactive: Potency [14] | Potency [2] | Potency [3] | Potency [4] | Potency [15] | Potency [5] | Potency [18] | Potency [6] | Potency [7] | Potency [8] | activity change, positive = activation [20] -61.8% | Potency [16] | Potency [10] | Potency [11]

C[C@H](CS)C(=O)N1CCC[C@H]1C(=O)O
inactive: Potency [1] | Potency [2] | Potency [3] | Potency [15] | Potency [5] | Potency [6] | Potency [7] | Potency [8] | Potency [12] | Potency [10]

CCCCCCCCCCCC(=O)OCC(O)CO (stereo unspecified)
inactive: Potency [1] | Potency [2] | Potency [3] | Potency [4] | Potency [15] | Potency [5] | Potency [17] | Potency [18] | Potency [7] | Potency [8] | outcome [9] | Potency [12] | Potency [19] | activity change, positive = activation [20] 2.33% | Potency [16] | Potency [13] | Potency [10] | Potency [11]

COC(=O)C1=C(C)NC(C)=C(C(=O)OC(C)(C)CN(C)CCC(c2ccccc2)c2ccccc2)C1c1cccc([N+](=O)[O-])c1 (stereo unspecified)
inactive: Potency [14] | Potency [4] | Potency [15] | Potency [18] | Potency [6] | Potency [7] | activity change, positive = activation [20] -45.4% [at 42.5 µM] | Potency [13] | Potency [10]
active: Potency [1] 23.7 µM | Potency [17] 16.8 µM | Potency [19] 13.3 µM

CCN(CC)C(=O)/C(C#N)=C/c1cc(O)c(O)c([N+](=O)[O-])c1
inactive: Potency [14] | Potency [15] | Potency [6] | Potency [7] | Potency [12] | Potency [16] | Potency [11]
active: Potency [1] 26.6 µM

BrC(Br)C(Br)Br
inactive: Potency [1] | Potency [2] | Potency [3] | Potency [4] | Potency [15] | Potency [5] | Potency [6] | Potency [8] | outcome [9] | Potency [12] | Potency [16] | Potency [13] | Potency [10]

O=[N+]([O-])c1ccc2ncccc2c1
inactive: Potency [1] | Potency [2] | Potency [3] | Potency [15] | Potency [5] | Potency [18] | Potency [6] | Potency [7] | Potency [8] | outcome [9] | activity change, positive = activation [20] -20.1% | Potency [16] | Potency [13] | Potency [10]
